# The list is not random: actives were taken first. Their share in the collection is about 11%.
# HEK293 tox – kills HEK 293 cells | HEK 293 viability, ATP luminescence (CellTiter-Glo), 48-72 h | Potency, µM (doses to about 115 µM), for inactives: top-dose activity change, negative = cytotoxicity, usual class: inhibitors | 6.6% of 94,000 active | AID 1345083; further: nearly all actives have a fitted effect of over 60% in size
#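 Read-out: CellTiter-Glo ATP luminescence. Cells: HEK 293, 250 cells/well. Exposure: 48 or 72 hr, 37 degree Celsius.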
# hNpr1 antagonist – human Npr1 receptor antagonism | HEK293 hNpr1 GloSensor cGMP, ANP-stimulated luminescence | Potency, µM (doses to about 46.3 µM), for the others: at the highest dose activity change, negative = inhibition, usual class: inhibitors | 1.6% of 76,000 active | AID 1347048; calls by dose curve; further: nearly all actives have a fitted effect of over 60% in size
# Target sequence (P16066 whole entry, looked up): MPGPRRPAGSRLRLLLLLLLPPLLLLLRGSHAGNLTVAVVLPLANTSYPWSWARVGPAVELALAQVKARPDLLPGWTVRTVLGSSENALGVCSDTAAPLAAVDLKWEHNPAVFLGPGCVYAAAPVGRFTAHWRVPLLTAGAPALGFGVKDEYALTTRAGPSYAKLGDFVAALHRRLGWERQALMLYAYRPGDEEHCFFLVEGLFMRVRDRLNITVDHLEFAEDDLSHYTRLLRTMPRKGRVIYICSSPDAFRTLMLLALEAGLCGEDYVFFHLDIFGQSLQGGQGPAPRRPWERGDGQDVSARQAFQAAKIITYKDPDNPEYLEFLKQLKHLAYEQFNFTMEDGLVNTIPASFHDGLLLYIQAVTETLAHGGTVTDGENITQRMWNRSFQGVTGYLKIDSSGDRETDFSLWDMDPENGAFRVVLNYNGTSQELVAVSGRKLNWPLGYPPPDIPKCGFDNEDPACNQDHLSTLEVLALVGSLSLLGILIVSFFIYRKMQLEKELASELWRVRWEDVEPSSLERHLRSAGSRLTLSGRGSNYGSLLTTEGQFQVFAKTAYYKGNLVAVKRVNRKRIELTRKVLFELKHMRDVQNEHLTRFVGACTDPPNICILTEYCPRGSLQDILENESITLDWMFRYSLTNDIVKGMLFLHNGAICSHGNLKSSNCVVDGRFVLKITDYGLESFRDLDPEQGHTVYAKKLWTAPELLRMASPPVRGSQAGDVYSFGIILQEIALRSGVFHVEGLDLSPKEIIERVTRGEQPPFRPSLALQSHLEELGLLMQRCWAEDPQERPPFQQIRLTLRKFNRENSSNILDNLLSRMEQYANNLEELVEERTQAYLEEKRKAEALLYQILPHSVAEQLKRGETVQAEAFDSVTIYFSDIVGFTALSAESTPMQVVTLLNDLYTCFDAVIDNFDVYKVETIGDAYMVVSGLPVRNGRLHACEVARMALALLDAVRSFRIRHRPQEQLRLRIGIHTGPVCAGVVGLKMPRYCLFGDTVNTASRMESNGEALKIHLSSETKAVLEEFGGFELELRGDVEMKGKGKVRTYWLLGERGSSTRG
#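 Compound pre-incubated 30 min at room temperature on GloSensor-loaded HEK293 cells stably carrying hNpr1 and the pGS-40F cGMP biosensor. Stimulation uses hNppA at 0.1 nM final; luminescence is taken at baseline and 20 min post-agonist.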
# FLuc inh – Photinus pyralis luciferase inhibition; Potency, µM (doses to about 115 µM), actives largely listed as inhibitors; purified P. pyralis luciferase, luminescence, biochemical; P08659; AID 1347043; 2.5% of 76,000 active; further: nearly all actives have a fitted effect of over 65% in size
#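 Luminescence read by CCD imager after adding enzyme (10nM final) to wells holding compound, titrated in qHTS. Substrates 10uM each D-luciferin and ATP; buffer 50mM Tris acetate pH 7.5, 10mM Mg acetate, Tween-20, BSA.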
# 3T3 cytotox – kills NIH 3T3 cells. NIH 3T3 viability, CellTiter-Glo ATP luminescence, 48-72 h. Potency, µM (doses to about 96.7 µM), for inactives: at the top dose activity change, negative = cytotoxicity, hits mostly inhibitors. 4.3% of 94,000 active. AID 1345082; further: nearly all actives have a fitted effect of over 55% in size
#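 First NIH 3T3 cells are plated at 400 cells/well; next compound is pinned in; then plates incubate 48 or 72 hr at 37 °C; finally CellTiter-Glo is added and luminescence read after 10 min.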
# An asterisk follows results filed as active; i = inactive; u = inconclusive; x = no result given; ! = not confirmed by another sample; [ ] = another dose, or the depositor's remark. Unless noted, the call rests on the fitted dose curve; in most records, active means well fitted curve in the direction sought with a large enough effect; inconclusive means small, poorly fitted or top-dose-only effect, or another doubt; inactive means no such curve, though single readings can be large; an effect the other way counts as inactive or inconclusive. On the % scale 0 is the no-effect control and ±100 the full control effect; potency means the concentration at half of the fitted maximal effect.
SMILES,HEK293 tox,hNpr1 antagonist,FLuc inh,3T3 cytotox
COc1ccc(C(=O)N2CCN(c3nnc4cccc(C)n34)CC2)cc1F,1%,0%,i,-2%
COC(=O)c1ccc2nc(C[C@@H]3C[C@@H](C(C)C)[C@H](CNC4CCOCC4)C=C3C)[nH]c2c1,u,1%,i,u
O=C1NCCCCCN(C(=O)CC2CCCCC2)[C@@H]2C[C@@H](C(=O)N3CCc4ccccc4C3)C[C@H]12,u,-18%,i,u
COCC(=O)NC[C@@H]1C=C(C)[C@H](Cc2nc3ccccc3n2C)C[C@H]1C(C)C,56µM*,u,i,50µM*
CCN1CC(C(=O)NCCc2nc(C(C)C)no2)CCC1=O (stereo not drawn),0%,-1%,i,3%
CCN1c2cc(C(=O)Nc3ccc(Br)c(C)c3)ccc2C(=O)N2CCCC21 (stereo not drawn),u,0%,i,-20%
COc1ccc(CCC(=O)N2CCCCCCNC(=O)[C@@H]3CCC[C@@H]32)cc1,2%,0%,i,2%
COCCNC(=O)CC(c1ccc(Cl)cc1)c1c[nH]c2ccc([N+](=O)[O-])cc12 (stereo not drawn),40µM*,u,i,u
CCCN(C)c1nccnc1OC1CCN(C(=O)C(CC)CC)C1 (stereo not drawn),u,-14%,32µM*,u
CCOC(=O)C[C@@H]1C[C@@H](C(C)C)[C@H](CNC(=O)c2ccc(F)cc2)C=C1C,35µM*,u,i,u
COc1cc(OC)c(-c2nc3ccc(-c4ccc(OC)c(OC)c4OC)cc3o2)cc1OC,u,-21%,i,32µM*
O=C(Cn1c(=O)c2c(n1Cc1ccccc1)CN(Cc1ccccc1)CC2)NCc1cccc(Cl)c1,u,-11%,i,u
O=C(C1CCCC1)N1CCc2nc(-c3ccc(Cl)cc3)nc(-c3ccccc3)c2C1,18µM*,-13%,u,u
C=CCn1cc2c3c(cccc31)[C@H](CC(C)C)N[C@H](C(=O)N1CCN(C)CC1)C2,79µM*,-5%[70.6 µM],i,63µM*
COc1cccc(C(=O)Nc2cc(C3CC3)nn2C)c1,-4%[172 µM],x,x,-24%[138 µM]
Cc1oc(C(O)c2ccccc2)nc1C(=O)NCc1ccco1 (stereo not drawn),u,-9%[70.6 µM],i,u
NC1CC(c2nnc(COc3ccc4c(c3)CCNCC4)n2C2CC2)C1 (stereo not drawn),18µM*!,1%,i,u
O=[S+]1([O-])NCC2(CCN(Cc3ccc(OC(F)(F)F)cc3)C2)Nc2ccccc21 (stereo not drawn),79µM*,9%,i,u
N#Cc1cccc(CN2CC3(COCC(=O)N(Cc4cccc(OC(F)(F)F)c4)C3)C2)c1,u,-7%,i,28µM*
CC(C)NC(=O)N1CC(C(=O)NCC2CC2)CC(c2ccccc2)C1 (stereo not drawn),-30%,6%,i,-13%
Cc1nc(C)c(C(=O)NC2CCN(C(=O)N3CC4CC(C3)[C@H]3CCCC(=O)N3C4)CC2)s1 (stereo partly drawn),6%,-2%,i,-17%
CN(C)c1cccc(C(=O)NC2CCN(c3cc(-c4ccccc4)[nH]n3)CC2)c1,u,-22%,40µM*,u
CN1CCC(Oc2nccnc2N2CCc3ccccc3C2)C1 (stereo not drawn),u,-13%,i,u
Cc1nn(-c2ccc(C(F)(F)F)cc2)c(C)c1[C@@H]1C=C[C@@H](NC(=O)COc2ccccc2)C1,u,-24%,i,u
Cn1ccc2c(C(=O)NCCc3cnc[nH]3)nc(-c3cccnc3)cc21,-24%[172 µM],0%[70.6 µM],i,45µM*
SMILES,HEK293 tox,hNpr1 antagonist,FLuc inh,3T3 cytotox
COc1ccc(CN2Cc3cc(NC(=O)c4ccccc4F)ccc3OC(C)C2=O)c(OC)c1 (stereo not drawn),35µM*,-2%,i,u
O=C(C1CCCCN1Cc1ccc(-c2ccsc2)cc1)N1CCOCC1 (stereo not drawn),u,x,x,-23%
Cc1ccc(S(=O)(=O)N2CCCC(Cn3c(C4CC4)nc4cccnc43)C2)c(C)c1 (stereo not drawn),35µM*,-24%,i,u
COc1ccc(-c2noc([C@@H]3Cc4nc[nH]c4CN3Cc3ccccc3)n2)cc1,u,-2%[70.6 µM],u,u
O=C(c1cccc(O)c1)N1CC=C(c2cnc3cnc(-c4ccccc4)cn23)CC1,100µM*,-20%[70.6 µM],i,u
COc1ccccc1-c1cnc(Nc2cccc(N[S+](C)(=O)[O-])c2)c2c1CCO2,40µM*,32µM*,u,20µM*
CCN1c2cc(C(=O)Nc3ccc(OC)c(OC)c3)ccc2C(=O)N2CCCCCC21 (stereo not drawn),45µM*,-30%,i,u
CC(=O)N1CCC2(CC1)CCN(c1ncccc1C#N)CC2CO (stereo not drawn),-2%,6%,i,-3%
CC(C(=O)N1CCCN(c2cc(-c3ccccc3)[nH]n2)CC1)c1ccccc1 (stereo not drawn),u,-19%,i,u
Cc1c(C(=O)N2C[C@@H](C)[C@](O)(C3CCC3)C2)n(C)c2c(C)cccc12,u,6%,i,u
O=C(c1n[nH]c2c1CCCCCC2)N1CCC(Cc2nncn2CC2CC2)CC1,i,-12%,i,-5%
CCCCc1nn(CC(=O)NCc2n[nH]c(C)n2)c(=O)n1CC,-5%,7%,i,0%
O=C(c1nnc(CNc2ccc(OC(F)(F)F)cc2)n1-c1ccccc1)N1CCC[C@@H]1CN1CCCC1,71µM*,3%,i,u
COC1C(=O)N(c2cccc(F)c2)C12CCN(C(=O)c1cc3ccccc3[nH]1)CC2 (stereo not drawn),32µM*,-3%,u,u
COc1cc(CN2CCN(Cc3ccon3)CC2CCO)cc(OC)c1 (stereo not drawn),-4%,-1%,i,-9%
COc1ccc(CCNC(=O)c2nc3cccnc3n(CC(C)C)c2=O)cc1,u,x,x,45µM*
COc1ccc(CCNC(=O)[C@H]2CCC[C@H]2NC(=O)c2cnc(C)cn2)cc1OC,2%,2%,i,3%
Cc1ccc(C(=O)N[C@@H](Cc2ccccc2)C(N)=O)cc1N1CCNC1=O,1%,9%,i,-18%
O=C(NCc1ccc(F)c(F)c1)c1ccc2nnc(Cc3ccc(Cl)cc3)n2c1,u,x,x,35µM*
CCN1CCC(N2CCC(Oc3ccccc3-c3nc(-c4ccncc4)no3)C2)CC1 (stereo not drawn),13µM*,-2%,i,6.3µM*
Cc1ccc(CNC(=O)C2CCN(C(=O)c3ncn4c3COC(c3ccccc3)C4)CC2)cc1 (stereo not drawn),8%,-10%,16µM*,-1%
Cc1ccc(NC(=O)N2CCCCC2c2noc(COc3ccc(F)cc3)n2)cc1F (stereo not drawn),45µM*,-26%,i,u
COc1ccc(NC(=O)CCC2CCCN(C(=O)CC3=CCCCC3)C2)cc1Cl (stereo not drawn),u,u,u,-27%
Cc1cc(NC(=O)C2CCN(c3cc(C(F)(F)F)ncn3)CC2)ccc1Br,25µM*,u,i,32µM*
O=C(c1ccc(Cl)nc1)N1CCN(C(=O)c2cccc(-c3ccccn3)c2)CC1,-10%,x,x,-28%
